The whole screen tested about 290,000 compounds, of which about 3,000 (1%) were called active. What follows is part of a selection rich in actives, with near analogues and random picks from the rest. Values without a mark were called inactive. Rule as the data show it: active = inhibition mostly above about 36% (no sharp cut-off); inactive = mostly below about 34%.

The assay in a line: inhibition of NOD1-driven NF-kB reporter – cell-based, luminescence, uHTS, primary screen (AID 1578).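 Also: HEK-293T reporter cells stimulated with the NOD1 agonist gamma-tri-DAP.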 Particulars: NOD1-driven NF-kB luciferase reporter cells, at 4 µM, hits give high values. On the technique in general: In a reporter assay the amount or activity of a reporter protein is the signal.
As for `Cc1ccc2nc(/C(C#N)=C\c3ccc([N+](=O)[O-])o3)[nH]c2c1`, the inhibition was 0.5%.
The figure for `Cc1ccc(S(=O)(=O)Oc2ccc(/C=C(/NC(=O)c3ccccc3)C(=O)NCCCC(=O)O)cc2)cc1` is -18.3%; for `Cc1ccccc1-n1c(=O)cc(N2CCN(Cc3ccccc3)CC2)[nH]c1=O` it is -4.3%.
The figure for `CCOc1ccc(NC(=O)CC(NCc2ccccn2)C(=O)O)cc1` (stereo not given) is -2.9%; for `COc1cc2c(C(=O)NCCN(C)C)cn(CC(C)C)c(=O)c2cc1OC` it is 1.3%; for `O=C(N/N=C(\c1ccccc1)c1ccccn1)c1cccc([N+](=O)[O-])c1` it is 103% (active).
The figure for `COc1cc2c(cc1OC)C(C1C(=O)CCCC1=O)N(C(=O)CCl)CC2` (stereo not given) is -8%; for `Cc1nnc(NC(=O)CCS(=O)(=O)Cc2ccccc2)s1` it is -5.2%; for `CCOC(=O)CNC(=O)C(CC(N)=O)NC(=O)OC(C)(C)C` (stereo not given) it is -7.6%.
On to `COc1ccc(CCNC(=O)c2nnn(CC(=O)Nc3ccc(C)cc3C)c2N)cc1OC`, for which the inhibition was -14.4%.
On to `COc1ccc(/C=N/Nc2nncn2N)cc1Br`, for which the inhibition was -19.1%.
For the compound `CC(C)(C)OC(=O)N1CCOCCOCCN(C(=O)OC(C)(C)C)CCOCCOCC1`, the inhibition was 4.4%.
For `CCC(C)C(NC(=O)C(CC(C)C)NC(=O)C(CO)NC(=O)C1CCC(=O)N1)C(=O)OC` (stereo not given), the inhibition is -36%.
Consider `CCCN1C/C(=C/c2ccc3c(c2)OCO3)C(=O)/C(=C/c2ccc3c(c2)OCO3)C1`, for which the inhibition is 67.2% (active).
In the case of `CCOC(=O)CON1C(=O)C(=O)N(OCC(=O)OCC)C2CCCCC21` (stereo not given), the inhibition was -26.3%.
Consider `COc1ccc(OC)c2c1C(=O)c1ccccc1C2=O`, for which the inhibition is -6.7%.
The figure for `CCOC(=O)c1cc2c(nc1N)CCCC2` is 1.3%; for `O=C(CN1CCN(S(=O)(=O)c2ccc(Cl)cc2)CC1)c1ccc(O)c(O)c1` it is -30.9%.
The figure for `C=CCNc1cnn(-c2ccc(C)cc2)c(=O)c1Sc1ccc(C)cc1` is 11.6%; for `CCN1CCCC1CNC(=O)C(=O)NC1CC1` (stereo not given) it is 40.8% (active); for `CCCNc1cc(=S)nc(N)[nH]1` it is 5%.
The figure for `Nc1cccnc1S(=O)(=O)c1ccccc1` is -2.3%.
Take `O=S(=O)(Nc1cc(Sc2cccc3cccnc23)c(O)c2ccccc12)c1ccc(F)cc1`: the inhibition was -23.7%.
For `N#CCSc1nc2c(sc(=S)n2Cc2ccco2)c(=O)n1-c1ccc(F)cc1` the value was 66.5% (active).
For `N#C/C(=C\c1ccc(O)c([N+](=O)[O-])c1)C(=O)NCc1ccccc1`, the inhibition is -13.6%.
As for `CCSc1nsc(NC(=O)Nc2ccccc2F)n1`, the inhibition was -1.8%.
In the case of `Cc1[nH]c(=S)[nH]c(=O)c1CCCO`, the inhibition is -25.6%.
The figure for `Cc1ccc(CNC(=O)C2CCCN(S(=O)(=O)c3c(C)[nH]c(=O)[nH]c3=O)C2)cc1` (stereo not given) is -3.9%.
As for `COc1ccc(/C=C/C(=O)c2ccc(Cl)s2)cc1O`, the inhibition is -46%.
For `O=C1/C(=C\c2cc(Br)cc(Br)c2O)SC(=S)N1Cc1ccccc1` the value was 73.3% (active); for `COc1ccc(-n2c(Cc3cccn3C)nnc2SCC(=O)Nc2cccc(C)c2C)cc1`, 33.3%.
For `COc1ccc(NC(=O)CSc2nn3c(=O)c(C)nnc3s2)cc1` the value was -19.6%; for `Cc1cccc(-c2noc(-c3ccc4c(c3)OCO4)n2)c1`, -27.9%.
As to `CCOC(=O)c1c(C)[nH]c(C(=O)O)c1C`, the inhibition was 7.9%.
The figure for `CCOC(=O)C1CCN(C(=O)Cn2cccc2C(=O)c2ccccc2)CC1` is -13.4%.
For `COC(=O)C1CCN(C(=O)/C(C)=C\c2ccccc2)CC1` the value was -32.2%; for `C=CCc1cc(Cl)ccc1OCCNCCOC`, 43.2% (active).
For `COc1cccc(-c2nc(-c3ccccc3)no2)c1` the value was -49.3%; for `O=[N+]([O-])c1cccc(-c2nc(-c3ccccc3)c(-c3cccs3)[nH]2)c1`, -1.1%; for `COc1ccc(N2CCN(Cc3cc4c(cc3Br)OCCO4)CC2)cc1`, -11.3%.
`Cc1cccc(N2C(=O)c3cccc4c(N)ccc(c34)C2=O)c1`: the inhibition is 26.2% (active).
For the compound `Cc1ccc(NC(=S)NNC(=O)c2ccc(N3CCOCC3)c([N+](=O)[O-])c2)cc1C`, the inhibition was -2.1%.
The figure for `Fc1c(F)c(F)c(N/N=C/c2c[nH]c3ccccc23)c(F)c1F` is 87.4% (active); for `COc1ccc(N2CCN(C(=O)c3oc4ccccc4c3NC(=O)Cc3cccc(OC)c3)CC2)cc1` it is -28.1%; for `COc1ccc(CN2CCNC(=O)C2CC(=O)NCCc2cnccn2)cc1C` (stereo not given) it is -22.4%.
With `CC(C)N(Cc1ccccc1)C(=S)Nc1ccccc1F`, the inhibition is -3.5%.
For the compound `O=C(NNC(=O)c1ccccc1C(F)(F)F)c1csc(N2CCOCC2)n1`, the inhibition is -87.8%.
In the case of `Cc1cccc(C)c1NC(=O)C(C)N1CCCC1` (stereo not given), the inhibition was 5.2%.
As to `Cc1ccc(-c2nc(NCC3CCCO3)sc2C)cc1` (stereo not given), the inhibition was -53.2%.
Consider `O=C(O)c1ccc(Cl)cc1NC(=O)C1CCCO1` (stereo not given), for which the inhibition was -22%.
As for `CCOc1ccc(Nc2nc(NCC(=O)O)nc(N)c2[N+](=O)[O-])cc1`, the inhibition was 0.9%.
For `O=C(O)c1cccc(CN2C(=O)S/C(=C/c3cccc([N+](=O)[O-])c3)C2=O)c1` the value was 1.5%; for `CCOc1cc2[nH]c(=O)n(CCC(=O)NCCc3ccccc3)c(=O)c2cc1OCC`, -0.5%; for `COc1ccc(COc2cc(-c3cccc(OC)c3)nc3ccc(NC(=O)c4ccc(OC)cc4)cc23)cc1`, 41.3%.
The figure for `COC(=O)C1=C(CSc2nc3ccccc3s2)NC(=O)NC1c1ccc(F)cc1` (stereo not given) is -25.4%; for `O=C(Nc1ccc(Oc2ccc(Cl)cc2)c(Cl)c1)c1cc(I)cc(I)c1O` it is -14.3%.
For `Cc1cccc(OCCOC(=O)C2CCN(S(=O)(=O)c3ccc(C)c(C)c3)CC2)c1` the value was -9.6%.
Consider `O=C(Nc1ccccc1)C12CC3CC(C1)CC(n1cnc([N+](=O)[O-])n1)(C3)C2`, for which the inhibition is 1.9%.
On to `O=[N+]([O-])c1cccc(S(=O)(=O)Nc2ccc(S(=O)(=O)N3CCCC3)cc2)c1`, for which the inhibition is -4%.
The figure for `COc1ccc(CCNC(=O)c2oc3ccc(OC)cc3c2C)cc1` is -13.3%.

For orientation: inhibition means the relative decrease from the control value, in per cent.

The values above are taken from PubChem BioAssay AID1578 (Sanford-Burnham Center for Chemical Genomics, 2009).
